The record followed here is PubChem BioAssay (NCI).

Test systems include DU-145 prostate; K-562 leukemia; MALME-3M melanoma; MDA-MB-231 breast; RXF 393 renal; SF-268 CNS; SF-295 CNS; SF-539 CNS; UACC-257 melanoma; M14 melanoma; HCT-15 colon; HT29 colon; SNB-75 CNS; SNB-19 CNS; U251 CNS; PC-3 prostate; SK-MEL-5 melanoma; UACC-62 melanoma; LOX IMVI melanoma; SK-MEL-28 melanoma.
Common to all, as to experiment: NCI-60 one-dose screen, 48 h (100 = growth as untreated, 0 = no growth, -100 = all killed)
Holding throughout (settings): 10 µM unless noted

This is part of a sample that, as a whole, favours compounds with a hit. Of some 83,000 tested, about 20% had one in any assay.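 Single-concentration screen, 48 h exposure, 96-well plates. Endpoint: percent growth. Below 10 = active.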 A number with no mark means an inactive call. Calls of active or inactive are those of the source.

`Cc1nc(Nc2ccccn2)sc1C(=O)/C=C/c1ccc(Br)cc1`: the growth in the experiment with DU-145 prostate was 66.7%; in the experiment with K-562 leukemia, 13.3%; with MALME-3M melanoma, 77.1%; in the experiment on MDA-MB-231 breast it was 71.1%; with RXF 393 renal, 78.4%; in the experiment with SF-268 CNS it was 78.8%. Moreover, the growth with SF-295 CNS is 72.8%; with SF-539 CNS, 84.7%; in the experiment on UACC-257 melanoma, 95.7%; in the experiment with M14 melanoma it was 80.7%; with HCT-15 colon, 30.4%; in the experiment with HT29 colon, 25.9%. For the same compound, the growth with SNB-75 CNS is 40.2%; with SNB-19 CNS, 69.2%; in the experiment on U251 CNS, 59.8%; in the experiment on PC-3 prostate it was 56.3%; in the experiment on SK-MEL-5 melanoma, 84.7%; with UACC-62 melanoma, 61.5%. For the same compound, the growth in the experiment with LOX IMVI melanoma was 32.2%; in the experiment with SK-MEL-28 melanoma, 99.6%.
Regarding `COc1cc(-c2ccc(-c3ccc(C(=N)N)nc3)s2)cc(OC)c1OC`, the growth in the experiment on DU-145 prostate was 49.9%; in the experiment with K-562 leukemia it was 5.58% (active); with MALME-3M melanoma it was 24.7%; with MDA-MB-231 breast, 44.2%; with RXF 393 renal, 77.1%; with SF-268 CNS, 86.1%. Also, the growth is 40.1% in the experiment on SF-295 CNS; 1.84% (active) in the experiment with SF-539 CNS; 92.9% in the experiment on UACC-257 melanoma; 43.1% in the experiment on M14 melanoma; 21.4% with HCT-15 colon; 14.2% in the experiment with HT29 colon. The growth in the experiment on SNB-75 CNS is 68.5%; in the experiment with SNB-19 CNS it was 65.2%; in the experiment on U251 CNS it was 28.9%; in the experiment on PC-3 prostate it was 54.7%; in the experiment with SK-MEL-5 melanoma it was 37.6%; in the experiment with UACC-62 melanoma it was 59.5%. Besides, the results for the growth with LOX IMVI melanoma and in the experiment with SK-MEL-28 melanoma were -14.3% (active) and 59.3%, respectively.
Regarding `N[C@H]1CCC[C@@H]1NCCCCN1C(=O)c2cccc3cccc(c23)C1=O`, the growth with DU-145 prostate is 43.4%; with K-562 leukemia, 65.9%; in the experiment with MALME-3M melanoma, 104%; with MDA-MB-231 breast, 52.4%; in the experiment on RXF 393 renal it was 63.9%; in the experiment on SF-268 CNS, 48.1%. Besides, the growth with SF-295 CNS was 71.9%; in the experiment on SF-539 CNS, 29.7%; in the experiment with UACC-257 melanoma, 104%; with M14 melanoma, 53.1%; in the experiment on HCT-15 colon, 83.6%; in the experiment on HT29 colon, 26.2%. Moreover, the growth is 75.7% in the experiment with SNB-75 CNS; 77% with SNB-19 CNS; 63% in the experiment with U251 CNS; 55% in the experiment on PC-3 prostate; 91.6% with SK-MEL-5 melanoma; 95.7% with UACC-62 melanoma. Also, the growth was 26.1% in the experiment on LOX IMVI melanoma and 90.3% in the experiment on SK-MEL-28 melanoma.
As to `CSc1ncc(C)c(Nc2ccc(Cl)cc2)n1`, the growth was 102% in the experiment with DU-145 prostate; 94% in the experiment with K-562 leukemia; 122% in the experiment on MALME-3M melanoma; 110% in the experiment on MDA-MB-231 breast; 114% with RXF 393 renal; 99.9% in the experiment on SF-268 CNS. The growth with SF-295 CNS was 96%; in the experiment with SF-539 CNS, 118%; with UACC-257 melanoma, 127%; in the experiment on M14 melanoma, 112%; in the experiment on HCT-15 colon it was 99.3%; with HT29 colon, 96.4%. For the same compound, the growth was 90.4% in the experiment on SNB-75 CNS; 105% in the experiment on SNB-19 CNS; 93% in the experiment on U251 CNS; 87.6% in the experiment with PC-3 prostate; 110% with SK-MEL-5 melanoma; 99.4% with UACC-62 melanoma. Also, the values for the growth in the experiment with LOX IMVI melanoma and with SK-MEL-28 melanoma were 107% and 114%, respectively.
`N#C/C(=C\c1ccc(Br)cc1)n1nnc2ccccc21`: the growth in the experiment with DU-145 prostate is 14.5%; in the experiment with K-562 leukemia, 14.5%; in the experiment on MALME-3M melanoma, 24.1%; in the experiment with MDA-MB-231 breast, 0.304% (active); in the experiment with RXF 393 renal it was -15.4% (active); in the experiment on SF-268 CNS, 23.9%. Also, the growth was 16.1% in the experiment on SF-295 CNS; -3.55% (active) with SF-539 CNS; 13.4% in the experiment on UACC-257 melanoma; 10.7% with M14 melanoma; 2.5% (active) in the experiment on HCT-15 colon; 3.79% (active) with HT29 colon. Also, the growth with SNB-75 CNS was 24.8%; in the experiment on SNB-19 CNS, 29%; with U251 CNS it was -35.7% (active); with PC-3 prostate, 12.7%; with SK-MEL-5 melanoma, 6.25% (active); with UACC-62 melanoma it was 14%. The growth with LOX IMVI melanoma is -75% (active); in the experiment on SK-MEL-28 melanoma, 6.49% (active).
Take `COc1cc(CNC(=O)/C=C/C=C/c2ccc3c(c2)OCO3)ccc1OCc1cn(-c2ccc(Cl)c(Cl)c2)nn1`: the growth in the experiment on DU-145 prostate is -32.3% (active); in the experiment with K-562 leukemia, 5.49% (active); in the experiment with MALME-3M melanoma it was -54.7% (active); in the experiment with MDA-MB-231 breast, 5.5% (active); in the experiment with RXF 393 renal, -24% (active); in the experiment with SF-268 CNS, 18%. For the same compound, the growth was -39% (active) in the experiment with SF-295 CNS; 74.4% with SF-539 CNS; -17.4% (active) with UACC-257 melanoma; -30.4% (active) with M14 melanoma; -49.9% (active) in the experiment on HCT-15 colon; 5.61% (active) with HT29 colon. Besides, the growth was -36.8% (active) in the experiment with SNB-75 CNS; 20.5% in the experiment on SNB-19 CNS; -57.5% (active) in the experiment with U251 CNS; -11% (active) in the experiment with PC-3 prostate; -41.1% (active) in the experiment with SK-MEL-5 melanoma; -46.7% (active) in the experiment on UACC-62 melanoma. In addition, the values for the growth with LOX IMVI melanoma and with SK-MEL-28 melanoma were 11.6% and 6.52% (active), respectively.
With `N#Cc1c(-c2ccccc2)nc(SCC2CO2)nc1N1CCOCC1` (stereo not given), the growth was 87.5% in the experiment with DU-145 prostate; 97.4% with K-562 leukemia; 25.7% with MALME-3M melanoma; 71.4% in the experiment with MDA-MB-231 breast; 31.5% with RXF 393 renal; 69.7% in the experiment on SF-268 CNS. The growth in the experiment with SF-295 CNS was 9.14% (active); in the experiment on SF-539 CNS, 85.6%; in the experiment with UACC-257 melanoma it was 69.2%; with M14 melanoma, 84%; in the experiment on HCT-15 colon it was 74.2%; with HT29 colon, 74%. The growth in the experiment with SNB-75 CNS is 34.1%; in the experiment with SNB-19 CNS, 60.9%; with U251 CNS, 75.3%; in the experiment with PC-3 prostate, 36.1%; in the experiment with SK-MEL-5 melanoma, 84.9%; in the experiment on UACC-62 melanoma, 51.9%. The growth in the experiment with LOX IMVI melanoma was 76.6%; in the experiment on SK-MEL-28 melanoma it was 64.7%.
With `COc1cc2c(cc1OC)-c1ccc3cc4c(cc3c1N(CCCn1ccnc1)C2)OCO4`, the growth with DU-145 prostate was 39.6%; in the experiment on K-562 leukemia it was 20.4%; with MALME-3M melanoma, 47.8%; with MDA-MB-231 breast, 56.7%; in the experiment on RXF 393 renal it was 57.8%; with SF-268 CNS, 34.4%. For the same compound, the growth was 27.7% in the experiment with SF-295 CNS; 13.3% in the experiment with SF-539 CNS; 52.8% in the experiment with UACC-257 melanoma; 27.1% with M14 melanoma; 95.7% with HCT-15 colon; 27.6% in the experiment on HT29 colon. Besides, the growth in the experiment with SNB-75 CNS is 13.2%; in the experiment with SNB-19 CNS, 17.2%; in the experiment on U251 CNS, -6.84% (active); in the experiment with PC-3 prostate, 37.6%; with SK-MEL-5 melanoma it was 8.78% (active); in the experiment with UACC-62 melanoma, -20.4% (active). Further, the results for the growth in the experiment with LOX IMVI melanoma and in the experiment on SK-MEL-28 melanoma were 1.62% (active) and 59.2%, respectively.
